The structures appear in SMILES notation.

The test deals with Lefty1. Kind of test: Lefty1 protein binding to printed compounds – biochemical, small-molecule microarray, 635/667 nm fluorescence, primary screen (AID 1139). Particulars: fluorescence 635/667, higher = more signal.
With `C[C@@H]1ON(c2ccccc2)[C@H](c2ccccc2)[C@H]1C(=O)O`, the composite z-score stood at 0.309.

Turning to `C[C@]1(C(=O)O)c2ccccc2C(=O)N(Cc2cc(F)cc(C(F)(F)F)c2)[C@H]1c1ccc(CO)cc1`, the composite z-score is 0.956. In the case of `COCCOC(=O)N1C(=O)[C@@]2(c3cc(C#CCCO)ccc31)[C@H](c1ccccc1OCCO)N1[C@H](c3ccccc3)[C@H](c3ccccc3)OC(=O)[C@H]1[C@@H]2C(N)=O`, the composite z-score was 0.78. The result for `O=C1[C@H]2C=C(I)[C@H](C[C@@H]2OCCCCCCO)[C@@]12CO2` reads 1.07; that for `C=CCOC(=O)[C@@H]1[C@H]2C(=O)O[C@H](c3ccccc3)[C@H](c3ccccc3)N2[C@H](c2ccc(OCCOC(=O)[C@H]3C[C@H]4C(=O)N[C@@H](CCCCN(C)C)C(=O)N4[C@H]3c3ccc(O)cc3)cc2)[C@@]12C(=O)Nc1ccc(I)cc12`, 1.58; that for `O=C(NCc1ccccc1)[C@@H]1c2ccccc2C(=O)N(Cc2cc(C(F)(F)F)cc(C(F)(F)F)c2)[C@H]1c1ccc(CO)cc1`, 0.991. `CCCC[C@H]1C[C@@H]1[C@@H]1N(C(C)=O)[C@H](c2cccc(OC)c2)CC12CC2` showed a composite z-score of -0.613. Molecule `CCOC(=O)C1=CCC(c2cc3ccccc3[nH]2)N(CCN2CC(C(=O)OCC)=CCC2c2cc3ccccc3[nH]2)C1` (stereo not given) had a composite z-score of 0.24. Consider `C=C(CCCC)/C(=C/C[C@H](OC(C)=O)c1cccc(OCCO)c1)c1cnc2ccccc2c1`, for which the composite z-score was 0.177. The molecule `CCCN1C(=O)[C@@]2(c3ccc([N+](=O)[O-])cc3)CC(=O)N(CC34CC5CC(CC(C5)C3)C4)[C@@H]2c2ccc(CO)cc21` gave a composite z-score of -0.0689. `COc1ccc(C(O)C2C=CC3C(=O)N(c4ccccc4)C(=O)C3N2Nc2ccc(C#N)cc2)cc1OCc1ccccc1` (stereo not given) showed a composite z-score of -0.56. On to `CC(C)NC(=O)[C@@]1(c2ccc([N+](=O)[O-])cc2)CC(=O)N(CC23CC4CC(CC(C4)C2)C3)[C@@H]1c1ccc(CO)cc1`, for which the composite z-score is 1.51.

Molecule `CC1=C([C@H](O)CCc2ccccc2)[C@H](CO)n2c(=O)n(-c3ccccc3)c(=O)n2C1` showed a composite z-score of 0.27. In the case of `O=C(NC1CC1)[C@@H]1c2ccccc2C(=O)N(Cc2cc(C(F)(F)F)cc(C(F)(F)F)c2)[C@H]1c1ccc(CO)cc1`, the composite z-score is -0.291. With `COC(=O)[C@@]1(Cc2ccccc2)N=C(c2ccc(OCCCO)cc2)O[C@H]1c1ccccc1CN=[N+]=[N-]`, the composite z-score turned out to be 0.434. The result for `O=C1c2ccccc2[C@@]2(Cc3ccccc3N(Cc3ccccc3)C2=O)[C@H](c2ccc(CO)cc2)N1Cc1ccccc1Cl` reads -0.0772.

On to `CC(C)C[C@H]1NC(=O)C([C@@H](C)OCc2ccccc2)NC(=O)[C@@]23C(=O)N[C@@H](Cc4ccccc4)C2[C@H](C)[C@@]2(C)O[C@H]2C3/C=C/C/C=C\CNC1=O` (stereo not given in full), for which the composite z-score was 1.01.

In turn, `CC(C)=CCCC(C)=CC(O)C1C=CC2C(=O)NC(=O)C2N1Nc1ccc(Cl)cc1Cl` (stereo not given) gave a composite z-score of 0.0724. In the case of `CCCCC(=C=CC[C@H](O)c1ccc(CO)o1)CCO`, the composite z-score was found to be 0.738. Next, `CCOC(=O)C1=CC[C@@H](c2ccccc2)N(S(=O)(=O)c2ccc(C)cc2)[C@H]1c1ccccc1I`: -0.163.

`[N-]=[N+]=Nc1ccccc1[C@@H]1OC(c2ccc(OCCCO)cc2)=N[C@]1(CCS(=O)(=O)c1ccccc1)C(=O)NCC(O)CO` (stereo not given in full) yielded a composite z-score of -0.285. `N#Cc1ccc(NN2C(C(O)C3CC=CCC3)C=CC3C(=O)N(c4ccccc4)C(=O)C32)cc1` (stereo not given) registered a composite z-score of 0.361. The result for `CC(C)C[C@@H]1NC(=O)[C@@]23C(=O)N[C@@H](Cc4ccccc4)C2[C@H](C)[C@@]2(C)O[C@H]2C3/C=C/C/C=C\CNC(=O)CNC1=O` (stereo not given in full) reads 0.938; that for `COc1ccc([Si](C)(C)[C@H]2[C@H](CC(=O)N3CCC[C@H]3CO)O[C@@]3(C(=O)N(Cc4ccc(N5CCCCC5=O)cc4)c4ccccc43)[C@@H]2C)cc1`, 1.49; that for `C=CCC(OC(C)=O)[C@@H]1[C@@H](N(Cc2cccc3ccccc23)C(=O)Cc2ccc(OC)cc2)c2cc(OCCCO)ccc2N1C(=O)c1ccc2ccccc2c1` (stereo not given in full), 0.143. The molecule `NC(=O)NCC#Cc1ccc2c(c1)[C@]1(C(=O)N2)[C@H](c2ccc(OCCO)cc2)N2[C@H](c3ccccc3)[C@H](c3ccccc3)OC(=O)[C@H]2[C@@H]1C(=O)O` came in with a composite z-score of -0.601.

As to `O=C1O[C@H](c2ccccc2)[C@H](c2ccccc2)N2[C@H]1[C@@H](C(=O)N1CCN(c3ncccn3)CC1)[C@]1(C(=O)Nc3ccc(C#CCCO)cc31)[C@H]2c1ccc(O)cc1`, the composite z-score stood at 0.186. Next, `C=C(CCCC)/C(=C/C[C@H](OC(=O)c1ccncc1)c1cccc(OCCO)c1)c1cnc2ccccc2c1`: 1.07; `O=C(N1CCOCC1)[C@@]1(Cc2ccccc2)COC(c2ccc(OCCCO)cc2)=N1`: -1.1.

The molecule `C=CCC(OC(C)=O)[C@@H]1[C@@H](N(Cc2ccc(-c3cccc(C(F)(F)F)c3)o2)C(=O)c2ccc(-c3ccccc3)cc2)c2cc(OCCCO)ccc2N1C(=O)c1ccc2ccccc2c1` (stereo not given in full) showed a composite z-score of 1.17. `[N-]=[N+]=NCc1ccccc1[C@@H]1OC(c2ccc(OCCCO)cc2)=N[C@]1(Cc1ccccc1N=[N+]=[N-])C(=O)NCC(O)CO` (stereo not given in full) yielded a composite z-score of -0.459. The result for `CCCNC(=O)[C@@]1(c2ccc([N+](=O)[O-])cc2)CC(=O)N(C(C)C)[C@@H]1c1ccc(CO)cc1` reads -0.844; that for `CC(C)N1C(=O)C[C@@](C(=O)NCCN2CCOCC2)(c2ccc([N+](=O)[O-])cc2)[C@H]1c1ccc(CO)cc1`, -0.516.

In turn, `CCCC[C@H]1OB(O)C[C@H]2C1=C(COc1ccccc1)C[C@H]1C(=O)C=CC(=O)[C@H]12` yielded a composite z-score of 1. In the case of `CC(C)[Si](C#CCCc1ccccc1)(O[C@H](c1ccccc1)c1cn(Cc2ccccc2)nn1)C(C)C`, the composite z-score was 0.919.

(Values after PubChem BioAssay.)
